Experimental data taken from PubChem BioAssay (Tox21).
“And” between values parts separate entries of the source, which are not always exact repeats. Identical values can stand only once. Results filed as inconclusive are left out. Entries that show only a call come without a potency. More than one record can exist for a structure, and the calls need not agree. The source made the active and inactive calls. Unless noted, calls follow the shape of the dose curve; as a rule, active = well fitted curve in the direction sought with a large enough effect in the repeat runs; inconclusive = weak or mixed curves; inactive = no such curve, though single readings can be large; an effect the other way counts as inactive or inconclusive.

Columns and labels:
[1] = A CellTox Green Cytotoxicity Assay to monitor cytotoxicity in HepG2 cells - 8 hour (AID 1224890); also: nearly all actives have a fitted effect of over 45% in size
Outline: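 HepG2 cells were seeded together with the CellTox Green dye at 600 cells/well, left 5 h at 37 C/5% CO2, then given compounds in DMSO. Fluorescence from dye bound to dead-cell DNA was read repeatedly over 40 h of treatment at 37 C.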

[2] = qHTS assay to identify small molecule antagonists of the estrogen receptor alpha (ER-alpha) signaling pathway using the BG1 cell line in the presence of 0.1 nM 17-beta-estradiol - cell viability counter screen (AID 1259241); also: nearly all actives have a fitted effect of over 40% in size
Outline: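 Live-cell protease activity (CellTiter-Fluor fluorescence, 30 min) was read in the same wells after VM7Luc4E2 cells had been exposed to compounds with 0.1 nM 17beta-estradiol for 22 hr at 37C.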

[3] = qHTS assay to identify small molecule antagonists of the androgen receptor (AR) signaling pathway using the MDA cell line in the presence of 0.5 nM R1881 - cell viability counter screen (AID 1259242); also: nearly all actives have a fitted effect of over 45% in size; also: potency is read from the fitted curve at half-maximal effect
Outline: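 MDA-kb2 cells (human breast carcinoma, stably carrying MMTV-luciferase reporter) were exposed to compounds with 0.5 nM R1881 (final) for 16 hr at 37C, 0% CO2; viability then read as live-cell protease fluorescence (CellTiter-Fluor, 30 min) in the same wells.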

[4] = target: Estrogen receptor (Homo sapiens) (UniProt P03372); assay: qHTS assay to identify small molecule antagonists of the estrogen receptor alpha (ER-alpha) signaling pathway using the BG1 cell line in the presence of 0.1 nM 17-beta-estradiol (AID 1259244); also: nearly all actives have a fitted effect of over 50% in size; also: potency is read from the fitted curve at half-maximal effect
Outline: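 VM7Luc4E2 cells (endogenous full-length ER-alpha, stable 4xERE-luciferase) were grown 5 days in phenol red-free medium with charcoal-stripped FBS, then exposed 22 h at 37C to compounds plus 0.1 nM (final) 17beta-estradiol; ONE-Glo luminescence read-out.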

[5] = qHTS assay to identify small molecule phospholipidosis (PLD) inducers (AID 1259344; active = well fitted curve in the direction sought with a large enough effect; an effect the other way counts as inactive or inconclusive; also: potency is read from the fitted curve at half-maximal effect)
Outline: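 HepG2 cells on collagen I, attached 4 h at 37 C, were co-treated with compound and LipidTOX Red dye for 24 h at 37 C, then fixed with paraformaldehyde plus Hoechst 33342 and imaged by high-content microscopy for phospholipid accumulation.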

[6] = qHTS assay to identify small molecule HDAC inhibitors (AID 1259364); also: nearly all actives have a fitted effect of over 45% in size; also: potency is read from the fitted curve at half-maximal effect
Outline: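 Wild-type HCT-116 cells were plated overnight, exposed to compounds for 2 h at 37 °C, then given HDAC-Glo class I/II luminogenic reagent for 30 min at room temperature before luminescence was read.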

[7] = qHTS assay to identify small molecule HDAC inhibitors - cell viability counter screen (AID 1259365); also: series mostly up to about 92 µM; nearly all actives have a fitted effect of over 50% in size
Outline: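 HCT-116 (wild type), 1,500 cells/well, overnight 37C/5% CO2; compound in DMSO 2hr; CellTiter-Glo 30min RT; luminescence read.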

[8] = qHTS assay to identify small molecule agonists of the sonic hedgehog signaling (Shh) pathway - cell viability counter screen (AID 1259366); also: nearly all actives have a fitted effect of over 50% in size; also: potency is read from the fitted curve at half-maximal effect
Outline: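 CellTiter-Fluor fluorescence read-out, 1 hr at 37C, added after 23hr compound exposure. Cells: 3T3 Gli1-Luc, an NIH/3T3 clone with stably integrated Gli1-Luc reporter, plated 4hr before compound.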

[9] = qHTS assay to identify small molecule antagonists of the sonic hedgehog signaling (Shh) pathway - cell viability counter screen (AID 1259367); also: nearly all actives have a fitted effect of over 55% in size; also: potency is read from the fitted curve at half-maximal effect
Outline: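 NIH/3T3-derived Gli1-Luc reporter cells (2,000 per well) rested 4 hr at 37 C, then received DMSO compounds plus conditioned medium. After 23 hr of treatment, CellTiter-Fluor was added for 1 hr at 37C and fluorescence read.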

[10] = qHTS assay to identify small molecule agonists of the sonic hedgehog signaling (Shh) pathway (AID 1259368; calls by dose curve; also: series mostly up to about 92 µM; nearly all actives have a fitted effect of over 15% in size)
Outline: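 NIH/3T3-derived 3T3Gli1-Luc cells carrying a stably integrated Gli1 response element–firefly luciferase reporter were plated, left 4 hr at 37 C, then given compounds in DMSO for 24 hr. Luminescence was read 30 min after adding luciferase reagent.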

[11] = qHTS assay to identify small molecule antagonists of the sonic hedgehog signaling (Shh) pathway (AID 1259369; calls by dose curve; also: nearly all actives have a fitted effect of over 45% in size; also: potency is read from the fitted curve at half-maximal effect)
Outline: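 NIH/3T3-derived 3T3Gli1-Luc cells with stably integrated Gli1-Luc reporter were preincubated 4hr at 37 C, then given compounds in DMSO plus Shh conditioned medium and incubated 24hr. Firefly luciferase luminescence read after 30min reagent at room temperature.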

[12] = target: Estrogen receptor beta (Homo sapiens) (UniProt Q92731); assay: qHTS assay to identify small molecule antagonists of the estrogen receptor beta (ER-beta) signaling pathway (AID 1259378; active = well fitted inhibition curve with a large enough effect in the signal ratio in the repeat runs, not every such curve was filed as active; the % refers to the signal ratio; also: potency is read from the fitted curve at half-maximal effect)
Outline: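 ER-beta-UAS-bla HEK293T (GripTite) cells in 2% charcoal-stripped FBS medium were preincubated 6 hr at 37C, dosed with compound, then stimulated with 1 nM E2 (final) for 16 hr; beta-lactamase reporter read by B/G FRET fluorescence after 2 hr substrate loading.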

[13] = qHTS assay to identify small molecule agonists of the androgen receptor (AR) signaling pathway in the presence of an antagonist - cell viability counter screen (AID 1259379); also: nearly all actives have a fitted effect of over 25% in size; also: potency is read from the fitted curve at half-maximal effect
Outline: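 MDA-kb2 human breast carcinoma cells (stable MMTV-luciferase, AR/GR responsive) were seeded 3,000 cells/well, pre-incubated 5 hr at 37C without CO2, then given 3.0uM nilutamide and compounds at 15 concentrations for 16 hr. Viability was read by CellTiter-Fluor fluorescence.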

[14] = qHTS assay to identify small molecule antagonists of the estrogen receptor beta (ER-beta) signaling pathway - cell viability counter screen (AID 1259382); also: nearly all actives have a fitted effect of over 55% in size; also: potency is read from the fitted curve at half-maximal effect
Outline: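 ER-beta-UAS-bla HEK293T cells (2,000/well, 2% charcoal-stripped FBS) were pre-incubated 6 hr at 37C, then given compound plus 1nM final 17-beta-estradiol for 16 hr. Viability was read in the same wells by CellTiter-Glo luminescence after 30 min at room temperature.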

[15] = target: Estrogen receptor (Homo sapiens) (UniProt P03372); assay: qHTS assay to identify small molecule agonists of the estrogen receptor alpha (ER-alpha) signaling pathway in the presence of an antagonist (AID 1259383; calls by dose curve; also: top concentration of the series differs between compounds; nearly all actives have a fitted effect of over 15% in size)
Outline: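 VM7Luc4E2 cells (endogenous full-length ER-alpha, 4×ERE-luciferase) were precultured 5 days in phenol red-free medium with 10% charcoal-stripped FBS, given 10.0nM ICI-182,780 (final), then treated with compounds at 15 concentrations for 22hr at 37C; luminescence read with ONE-Glo.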

[16] = qHTS assay to identify small molecule agonists or antagonists of the thyroid stimulating hormone receptor (TSHR) signaling pathway - wild type cell line counter screen (AID 1259384; calls by dose curve)
Outline: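 Wild-type HEK293 cells were plated 18 h at 37 C/5% CO2, pin-dosed with compound plus Ro20-1724 medium, held 30 min at room temperature, then given cAMP-d2 and anti-cAMP-cryptate; fluorescence was read after 1 h. Fifteen concentrations, triplicate.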

[17] = target: Estrogen receptor beta (Homo sapiens) (UniProt Q92731); assay: qHTS assay to identify small molecule agonists of the estrogen receptor beta (ER-beta) signaling pathway (AID 1259377; active = well fitted activation curve with a large enough effect in the signal ratio in the repeat runs, not every such curve was filed as active; the % refers to the signal ratio)
Outline: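 Beta-lactamase reporter readout: fluorescence of LiveBLAzer B/G FRET substrate after 2 h at room temperature, following 16 h compound treatment of ER-beta-UAS-bla HEK293T cells at 37C in 2% charcoal-stripped FBS medium.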

[18] = target: Androgen receptor (Homo sapiens) (UniProt P10275); assay: qHTS assay to identify small molecule antagonists of the androgen receptor (AR) signaling pathway using the MDA cell line in the presence of 0.5 nM R1881 (AID 1259243); also: nearly all actives have a fitted effect of over 50% in size; also: potency is read from the fitted curve at half-maximal effect
Outline: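 MDA-kb2 human breast carcinoma cells carrying an MMTV-luciferase reporter (AR- and GR-responsive) were plated, rested 5 hr at 37C, dosed with compounds, then stimulated with 0.5 nM R1881 (final) for 16 hr; luminescence was read after ONE-Glo.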

[19] = qHTS assay to identify small molecule agonists of the estrogen receptor beta (ER-beta) signaling pathway - cell viability counter screen (AID 1259380); also: nearly all actives have a fitted effect of over 30% in size; also: potency is read from the fitted curve at half-maximal effect
Outline: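 ER-beta-UAS-bla HEK293T cells in medium with 2% charcoal-stripped FBS were preincubated 6 hr at 37C, dosed with compound in DMSO for 16 hr, then after the bla read, CellTiter-Glo was added for 30 min at room temperature; luminescence recorded.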

[20] = target: Androgen receptor (Homo sapiens) (UniProt P10275); assay: qHTS assay to identify small molecule agonists of the androgen receptor (AR) signaling pathway in the presence of an antagonist (AID 1259381; calls by dose curve; also: nearly all actives have a fitted effect of over 15% in size)
Outline: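 MDA-kb2 human breast carcinoma cells carrying an MMTV-luciferase reporter (AR- and GR-responsive) were treated with compounds at 15 concentrations plus 3.0uM final nilutamide for 16hr at 37C without CO2; luminescence was read after ONE-Glo addition.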

Sequence of Estrogen receptor beta (Homo sapiens) (Q92731 whole entry, looked up): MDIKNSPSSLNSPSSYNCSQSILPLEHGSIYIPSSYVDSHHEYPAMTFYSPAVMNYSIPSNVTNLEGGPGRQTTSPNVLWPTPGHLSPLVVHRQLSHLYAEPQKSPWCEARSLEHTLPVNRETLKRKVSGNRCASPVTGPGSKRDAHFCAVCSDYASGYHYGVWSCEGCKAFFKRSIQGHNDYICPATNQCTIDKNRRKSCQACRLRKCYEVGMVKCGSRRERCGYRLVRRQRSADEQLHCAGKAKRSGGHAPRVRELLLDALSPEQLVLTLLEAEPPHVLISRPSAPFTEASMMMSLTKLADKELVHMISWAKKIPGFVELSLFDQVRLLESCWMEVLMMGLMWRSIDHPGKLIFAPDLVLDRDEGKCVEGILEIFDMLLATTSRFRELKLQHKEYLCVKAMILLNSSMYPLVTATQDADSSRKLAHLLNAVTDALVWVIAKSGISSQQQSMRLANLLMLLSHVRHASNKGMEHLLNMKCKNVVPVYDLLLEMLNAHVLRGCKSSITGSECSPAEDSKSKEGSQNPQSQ
Sequence of Androgen receptor (Homo sapiens) (P10275 whole entry, looked up): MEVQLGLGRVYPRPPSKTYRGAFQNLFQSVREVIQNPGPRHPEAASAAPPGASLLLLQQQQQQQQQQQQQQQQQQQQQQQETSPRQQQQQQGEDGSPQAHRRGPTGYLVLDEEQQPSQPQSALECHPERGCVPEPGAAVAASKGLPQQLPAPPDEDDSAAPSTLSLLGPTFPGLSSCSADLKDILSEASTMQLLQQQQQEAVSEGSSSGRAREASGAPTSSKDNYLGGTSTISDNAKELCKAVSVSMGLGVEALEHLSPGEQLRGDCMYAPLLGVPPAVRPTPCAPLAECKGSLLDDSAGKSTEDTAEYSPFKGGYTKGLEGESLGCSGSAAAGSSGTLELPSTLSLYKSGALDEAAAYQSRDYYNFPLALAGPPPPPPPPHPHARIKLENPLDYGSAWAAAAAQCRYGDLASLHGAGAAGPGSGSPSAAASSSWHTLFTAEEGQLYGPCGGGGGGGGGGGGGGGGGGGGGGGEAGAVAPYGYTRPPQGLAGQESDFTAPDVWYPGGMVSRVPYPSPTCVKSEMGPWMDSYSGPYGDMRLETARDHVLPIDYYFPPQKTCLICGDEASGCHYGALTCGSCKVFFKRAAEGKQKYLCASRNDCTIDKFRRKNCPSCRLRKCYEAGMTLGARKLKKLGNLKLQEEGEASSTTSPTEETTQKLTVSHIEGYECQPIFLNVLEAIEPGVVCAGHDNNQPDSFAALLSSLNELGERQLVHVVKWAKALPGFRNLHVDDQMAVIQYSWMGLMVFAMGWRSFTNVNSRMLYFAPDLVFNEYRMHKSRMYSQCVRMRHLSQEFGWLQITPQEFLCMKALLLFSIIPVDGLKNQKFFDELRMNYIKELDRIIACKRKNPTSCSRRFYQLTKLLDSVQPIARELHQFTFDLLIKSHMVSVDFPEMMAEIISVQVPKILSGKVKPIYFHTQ
Sequence of Estrogen receptor (Homo sapiens) (P03372 whole entry, looked up): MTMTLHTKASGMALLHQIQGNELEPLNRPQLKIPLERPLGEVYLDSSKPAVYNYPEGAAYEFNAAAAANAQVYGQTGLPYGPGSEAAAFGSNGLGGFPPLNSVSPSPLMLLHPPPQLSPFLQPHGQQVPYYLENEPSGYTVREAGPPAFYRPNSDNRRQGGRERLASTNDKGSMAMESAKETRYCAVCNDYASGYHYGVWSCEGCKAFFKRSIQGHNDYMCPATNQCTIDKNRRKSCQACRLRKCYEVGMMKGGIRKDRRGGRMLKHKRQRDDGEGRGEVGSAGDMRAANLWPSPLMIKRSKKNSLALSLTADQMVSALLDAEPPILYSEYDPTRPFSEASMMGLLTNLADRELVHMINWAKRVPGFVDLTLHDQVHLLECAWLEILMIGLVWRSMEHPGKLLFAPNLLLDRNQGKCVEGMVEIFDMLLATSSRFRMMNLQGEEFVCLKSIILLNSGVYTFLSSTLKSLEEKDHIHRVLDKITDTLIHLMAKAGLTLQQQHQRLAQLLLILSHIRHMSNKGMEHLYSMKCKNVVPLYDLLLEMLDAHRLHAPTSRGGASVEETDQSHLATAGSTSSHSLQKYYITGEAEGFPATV

Row | Compound | Potency [1] | Potency [2] | Potency [3] | Potency [4] | Potency [5] | Potency [6] | outcome [7] | Potency [8] | Potency [9] | Potency [10] | Potency [11] | Potency [12] | Potency [13] | Potency [14] | Potency [15] | outcome [16] | Potency [17] | Potency [18] | Potency [19] | outcome [20]
1 | C#C[C@]1(O)CC[C@H]2[C@@H]3CCC4=Cc5oncc5C[C@]4(C)[C@H]3CC[C@@]21C | inactive | inactive | inactive | 30.6 µM (active) | inactive | inactive | inactive | inactive | inactive | inactive | 2.17 µM (active) and 11.9 µM (active) | 15.4 µM (active) | inactive | 48.6 µM (active) and 26.6 µM (active) | inactive | inactive |  |  |  | 
2 | CN(C)CCC=C1c2ccccc2CCc2ccccc21 | inactive | inactive | inactive | 54.5 µM (active) and inactive | 7.08 µM (active) | inactive | inactive | 68.6 µM (active) and inactive | 27.3 µM (active) and inactive | inactive | 2.73 µM (active) and 9.69 µM (active) and 7.5 µM (active) | 68.6 µM (active) | inactive | 15.4 µM (active) and 13.7 µM (active) and 26.6 µM (active) |  | inactive | inactive |  |  | 
3 | Cc1cccc(N(C)C(=S)Oc2ccc3ccccc3c2)c1 | inactive | inactive | inactive | inactive | inactive | inactive | inactive | inactive | inactive | inactive | 30.6 µM (active) | inactive | inactive | inactive | inactive | inactive | inactive |  |  | 
4 | Cc1ccc2c(n1)Oc1ccc(C(C)C(=O)OCC(=O)N(C)C)cc1C2 (centres undefined) | inactive | inactive | inactive | inactive | inactive | 11.9 µM (active) and 9.44 µM (active) | inactive | inactive |  | inactive | inactive | inactive | inactive | inactive |  | inactive | inactive | inactive | inactive | inactive
5 | Nc1ncn([C@@H]2O[C@H](CO)[C@@H](O)[C@H]2O)c(=O)n1 | inactive | inactive | inactive | inactive | inactive | inactive | inactive | inactive |  | inactive | 13.7 µM (active) |  |  | inactive | inactive | inactive |  | 4.33 µM (active) and 3.76 µM (active) |  | inactive
6 | O=C(Nc1ccc(Cl)cc1)Nc1ccc(Cl)c(Cl)c1 | inactive | inactive | 21.7 µM (active) and 23.7 µM (active) | 21.6 µM (active) and 12.2 µM (active) and 16.8 µM (active) | inactive | inactive | inactive | inactive |  | inactive | 12.1 µM (active) and inactive |  | 21.6 µM (active) and 24.3 µM (active) and 26.6 µM (active) | inactive |  | inactive | inactive | 17.1 µM (active) and 13.7 µM (active) and 13.3 µM (active) | 1.08 µM (active) and 2.17 µM (active) | inactive
7 | COc1cc([C@@H]2c3cc4c(cc3[C@H](O)[C@H]3COC(=O)[C@H]23)OCO4)cc(OC)c1OC | inactive | inactive | inactive |  |  | inactive | inactive | inactive | 106 nM (active) | inactive | 5.4 nM (active) and 16.8 nM (active) | inactive |  | inactive |  | inactive | inactive | inactive |  | inactive
8 | Cc1cccc(C(=O)O)c1 | inactive | inactive | inactive | inactive |  | inactive | inactive | 13.5 µM (active) and inactive | 3.03 µM (active) and inactive | inactive | 381 nM (active) and inactive | inactive | inactive | inactive | inactive | inactive | inactive | inactive | inactive | inactive
9 | CCOCCOCCO | inactive | inactive | inactive |  |  | inactive | inactive | inactive |  | inactive | inactive |  | inactive | inactive |  | inactive |  | inactive | inactive | inactive
10 | c1ccc2cc(Nc3ccc(Nc4ccc5ccccc5c4)cc3)ccc2c1 | inactive | inactive | inactive |  |  | inactive | inactive | inactive | inactive | inactive | inactive | inactive | inactive | inactive |  |  | inactive | inactive |  | inactive
11 | COC(C)COC(C)COC(C)CO (centres undefined) | inactive | inactive | inactive | inactive |  | inactive | inactive | inactive |  | inactive | inactive | inactive | inactive | inactive | inactive | inactive | inactive | inactive | inactive | inactive
12 | Cc1cccc([N+](=O)[O-])c1C | inactive | inactive | inactive | inactive |  | inactive | inactive | inactive |  | inactive | inactive | inactive | inactive | inactive |  |  | inactive | inactive | inactive | inactive
13 | Cc1c(OCC(F)(F)F)ccnc1CS(=O)c1nc2ccccc2[nH]1 (centres undefined) | inactive | inactive | inactive |  | inactive | inactive | inactive | inactive | inactive | inactive | inactive |  |  | inactive |  | inactive | inactive |  |  | 
